# PAFAH2 inh: inhibitors of human PAFAH2; recombinant PAFAH2, FP-rhodamine activity probe, fluorescence polarization; inhibition, % at 3.39 µM; 340,000 compounds, 0.99% hits;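 active = inhibition above the mean over all tested compounds plus 3 SD, cut at about 30% in these data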;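 also: inhibitors block probe labeling of enzyme so polarization drops; 0% = enzyme with DMSO and 100% = wells lacking PAFAH2 protein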
# pPAFAH FP inh: pPAFAH (human) enzyme inhibition; recombinant pPAFAH, FP-rhodamine probe fluorescence polarization; inhibition, % at 3.39 µM; 330,000 compounds, 1.5% hits; AID 463082;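 active = inhibition above the mean inhibition across the screen plus 3 SD, cut at about 25% in these data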;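 also: inhibitors block binding of the rhodamine activity-based probe so polarization drops; 0% = enzyme with DMSO and 100% = wells lacking pPAFAH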
# Fam108B inh: blocks mouse Fam108B hydrolase in RBBP9 counter-screen | recombinant Fam108B, FP-Rh probe fluorescence polarization | inhibition, % at 9.51 µM | 300,000 compounds, 0.33% hits | AID 1947;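 active = inhibition above the screen mean inhibition plus 3 SD, computed separately per campaign, cut at about 18% in these data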;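 also: inhibitors lower polarization as less probe binds the enzyme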
# PAFAH1B3 FP inh: inhibitors of human PAFAH1B3; Q15102; recombinant PAFAH1B3, FP-rhodamine probe, fluorescence polarization; inhibition, % at 3.39 µM; 340,000 compounds, 0.28% hits; AID 492972;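 active = inhibition above the screen-wide average of all tested compounds plus 3 SD, cut at about 25% in these data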;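 also: 0% = enzyme with DMSO only and 100% = wells lacking PAFAH1B3 protein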
# Target sequence (Q15102 whole entry, looked up): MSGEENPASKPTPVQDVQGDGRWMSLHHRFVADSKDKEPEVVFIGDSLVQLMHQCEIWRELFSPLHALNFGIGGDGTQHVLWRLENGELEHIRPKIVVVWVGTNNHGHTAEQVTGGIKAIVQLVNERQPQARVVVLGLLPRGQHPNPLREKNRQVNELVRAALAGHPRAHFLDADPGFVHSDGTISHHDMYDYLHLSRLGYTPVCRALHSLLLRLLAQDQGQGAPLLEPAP
# PME-1 inh: PME-1 (human) inhibition | recombinant PME-1, FP-Rh probe fluorescence polarization | inhibition, % at 5.9 µM | 320,000 compounds, 0.53% hits | AID 2130;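 active = inhibition above the campaign mean of all compounds plus 3 SD, cut at about 26% in these data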;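 also: competitive labeling of PME-1 active site by serine hydrolase directed probe; 0% = PME-1 with DMSO and 100% = wells lacking PME-1 enzyme; inhibitors block probe labeling so polarization falls and inhibition rises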
# PAFAH1B2 inh: blocks human PAF acetylhydrolase 1b catalytic subunit 2; P68402; recombinant PAFAH1B2, FP-rhodamine activity probe, fluorescence polarization; inhibition, % at 3.39 µM; 340,000 compounds, 1.2% hits; AID 492953;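 active = inhibition above the mean of all tested compounds plus 3 SD, cut at about 24% in these data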;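 also: 0% = enzyme with DMSO and 100% = wells lacking PAFAH1B2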
# Target sequence (P68402 whole entry, looked up): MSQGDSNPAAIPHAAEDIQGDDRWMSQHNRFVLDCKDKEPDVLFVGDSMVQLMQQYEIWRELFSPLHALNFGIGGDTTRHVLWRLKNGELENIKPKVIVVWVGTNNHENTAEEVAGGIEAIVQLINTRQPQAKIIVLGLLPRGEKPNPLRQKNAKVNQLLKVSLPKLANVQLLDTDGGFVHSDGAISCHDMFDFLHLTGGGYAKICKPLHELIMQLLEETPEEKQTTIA
# PAFAH2 confirm: PAFAH2 (human) inhibition, confirmed; shares compounds with PAFAH2 inh; inhibition, % at 3.39 µM; recombinant PAFAH2, FP-rhodamine activity probe, fluorescence polarization; 2,300 compounds, 65% hits;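 active = mean inhibition over three repeats above a set limit taken from the earlier primary screen, cut at about 30% in these data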;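 also: inhibitor blocks binding of rhodamine activity probe so polarization falls; 0% = enzyme with DMSO and 100% = wells lacking PAFAH2 protein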
# * marks the source's active call; other numbers are inactive results; . = no result shown. Shown are actives, neighbours in structure and some others; about 2.8% of the full set was active somewhere.
SMILES,PAFAH2 inh,pPAFAH FP inh,Fam108B inh,PAFAH1B3 FP inh,PME-1 inh,PAFAH1B2 inh,PAFAH2 confirm
O=C(COC(=O)C12CC3CC(CC(C3)C1)C2)Nc1ccc(OC(F)F)cc1,67*,24,-4,9,-5,5,49*
O=C(NNC(=S)Nc1ccccc1)c1cc(-c2cccnc2)nc2ccccc12,-1,24,4,9,1,8,.
Cc1ccsc1C(=O)OCC(=O)c1cc(C)n(C)c1C,8,7,.,6,.,1,.
COc1ccccc1OCc1nnc(SCC(=O)Nc2nnc(C3CC3)s2)n1C,0,4,1,4,-7,6,.
CC(CCc1ccccc1)NC(=O)COC(=O)c1cccc(N(C)C)c1 (configuration not stated),58*,22,8,-1,10,1,36*
CC(=O)c1ccc(N2CCN(CN3C(=O)CC4(CCCC4)C3=O)CC2)c(F)c1,2,6,0,0,-3,8,.
Cc1ccc(NC(=O)COC(=O)c2ccco2)cc1C,77*,-3,.,-1,3,6,59*
O=C1OC(c2ccccc2)Sc2ccccc21 (configuration not stated),81*,.,.,2,.,5,85*
CC(C)(C)NC(=O)COC(=O)c1ccc(NC(=O)CC#N)cc1,67*,7,-1,2,0,4,53*
COc1ccc(NC(=O)CCN2CCN(S(=O)(=O)c3ccc(C(C)C)cc3)CC2)cc1,2,1,7,12,6,0,.
Cc1ccc(C2=NN(CC(=O)NCCN(CC(C)C)CC(C)C)C(=O)CC2)cc1,4,4,-2,0,-1,4,.
CN(c1ccc(OCC(=O)OCC(=O)Nc2ccccc2)cc1)S(=O)(=O)c1ccc(F)cc1,-8,7,1,4,4,2,.
C/C=C/C(=O)OCC(=O)Nc1cccc(F)c1,78*,3,6,5,0,-2,65*
CC(=O)c1cccc(NC(=O)COC(=O)c2cccs2)c1,81*,8,1,0,-8,4,77*
O=C(COC(=O)C1CC1)Nc1c(Cl)cccc1C(F)(F)F,38*,3,4,-4,-4,-2,26
N/C(Cc1cccc2ccccc12)=N\OC(=O)c1ccc2c(c1)OCO2,81*,4,0,1,3,-1,78*
O=C(NN1CCOCC1)c1ccccc1Br,4,2,-2,2,-6,2,.
CC(CNC(=O)COC(=O)c1cccs1)c1ccccc1 (configuration not stated),75*,1,.,6,0,1,73*
Cc1ccc(NC(=O)COC(=O)C2CC2C)c(S(=O)(=O)N2CCCCC2)c1 (configuration not stated),82*,5,3,0,-1,-11,78*
O=C(c1cnn2c(C(F)F)cc(-c3ccccc3)nc12)N1CCCc2ccccc21,-10,-4,-1,4,-7,3,.
CN(c1ccc(O)cc1)c1nc(-c2cccs2)cs1,4,8,3,8,3,-3,.
O=C(COC(=O)c1ccccc1O)NCCC1=CCCCC1,1,6,3,3,0,0,.
COc1ccccc1N1CCN(S(=O)(=O)c2cc(Br)cnc2N)CC1,2,0,-3,9,-1,1,.
N/C(CC(=O)Nc1ccc(F)cc1F)=N\OC(=O)c1cccs1,41*,4,-2,4,-2,7,26
COc1cc(CNCCc2ccc(S(N)(=O)=O)cc2)ccc1OCc1ccc(Cl)cc1,-1,3,-1,8,-4,12,.
CCN(CCNC(=O)C1CCN(S(=O)(=O)CC)CC1)c1ccccc1,5,2,1,-3,-2,1,.
CCOC(=O)c1c(C)[nH]c(C(=O)Nc2cc(OCC)c(N3CCOCC3)cc2OCC)c1C,1,2,.,4,9,1,.
C#CCOc1coc(COC(=O)c2ccccc2)cc1=O,50*,0,0,8,3,4,30*
O=C(OCC1CC(c2ccccc2)=NO1)c1ccco1 (configuration not stated),33*,-7,-1,8,-3,-2,24

# Screens (PubChem)
